The target in experiment [1] is T1, Mitogen-activated protein kinase 12 (Homo sapiens) (UniProt P53778).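 Also: values are averaged p38gamma kinase inhibition readings, compounds tested at 1 µM.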
T1 sequence (whole entry): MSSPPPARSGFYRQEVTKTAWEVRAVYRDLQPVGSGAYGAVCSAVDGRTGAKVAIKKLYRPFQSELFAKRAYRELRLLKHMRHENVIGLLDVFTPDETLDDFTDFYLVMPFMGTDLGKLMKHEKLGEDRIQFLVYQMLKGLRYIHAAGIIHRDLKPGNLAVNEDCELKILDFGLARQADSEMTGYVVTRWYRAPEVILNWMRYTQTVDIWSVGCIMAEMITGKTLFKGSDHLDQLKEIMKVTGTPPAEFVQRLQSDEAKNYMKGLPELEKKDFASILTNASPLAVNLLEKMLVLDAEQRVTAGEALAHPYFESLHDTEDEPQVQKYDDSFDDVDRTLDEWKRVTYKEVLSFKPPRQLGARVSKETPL
To be noted: at 1 µM.

Experiment [2] deals with SRSF protein kinase 1 (Homo sapiens) (UniProt Q96SB4). To be noted: at 0.1 µM.
Chain of SRSF protein kinase 1 (Homo sapiens) (Q96SB4 whole entry): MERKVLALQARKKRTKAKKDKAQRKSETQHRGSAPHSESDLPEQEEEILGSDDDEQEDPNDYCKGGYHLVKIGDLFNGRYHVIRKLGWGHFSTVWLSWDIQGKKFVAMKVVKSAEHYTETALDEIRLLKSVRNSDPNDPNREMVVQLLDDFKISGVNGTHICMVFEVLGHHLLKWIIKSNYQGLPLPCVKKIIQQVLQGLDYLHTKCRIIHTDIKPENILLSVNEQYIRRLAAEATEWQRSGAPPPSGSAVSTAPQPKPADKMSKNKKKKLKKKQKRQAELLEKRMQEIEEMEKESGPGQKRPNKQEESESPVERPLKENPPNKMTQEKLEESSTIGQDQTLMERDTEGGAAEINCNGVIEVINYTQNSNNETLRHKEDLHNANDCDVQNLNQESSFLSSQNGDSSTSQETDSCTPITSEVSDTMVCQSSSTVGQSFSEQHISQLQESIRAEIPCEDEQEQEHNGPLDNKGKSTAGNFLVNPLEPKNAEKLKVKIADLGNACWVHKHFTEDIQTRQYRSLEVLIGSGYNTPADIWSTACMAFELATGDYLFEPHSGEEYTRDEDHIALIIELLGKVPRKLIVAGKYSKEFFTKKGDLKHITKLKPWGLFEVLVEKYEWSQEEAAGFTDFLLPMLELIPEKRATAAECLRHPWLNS
Experiment [3] has the same target. To be noted: at 1 µM.
In experiment [4] the target is Phosphatidylinositol 4,5-bisphosphate 3-kinase catalytic subunit alpha isoform (Homo sapiens) (UniProt P42336). To be noted: at 0.1 µM.
Chain of Phosphatidylinositol 4,5-bisphosphate 3-kinase catalytic subunit alpha isoform (Homo sapiens) (P42336 whole entry, canonical isoform): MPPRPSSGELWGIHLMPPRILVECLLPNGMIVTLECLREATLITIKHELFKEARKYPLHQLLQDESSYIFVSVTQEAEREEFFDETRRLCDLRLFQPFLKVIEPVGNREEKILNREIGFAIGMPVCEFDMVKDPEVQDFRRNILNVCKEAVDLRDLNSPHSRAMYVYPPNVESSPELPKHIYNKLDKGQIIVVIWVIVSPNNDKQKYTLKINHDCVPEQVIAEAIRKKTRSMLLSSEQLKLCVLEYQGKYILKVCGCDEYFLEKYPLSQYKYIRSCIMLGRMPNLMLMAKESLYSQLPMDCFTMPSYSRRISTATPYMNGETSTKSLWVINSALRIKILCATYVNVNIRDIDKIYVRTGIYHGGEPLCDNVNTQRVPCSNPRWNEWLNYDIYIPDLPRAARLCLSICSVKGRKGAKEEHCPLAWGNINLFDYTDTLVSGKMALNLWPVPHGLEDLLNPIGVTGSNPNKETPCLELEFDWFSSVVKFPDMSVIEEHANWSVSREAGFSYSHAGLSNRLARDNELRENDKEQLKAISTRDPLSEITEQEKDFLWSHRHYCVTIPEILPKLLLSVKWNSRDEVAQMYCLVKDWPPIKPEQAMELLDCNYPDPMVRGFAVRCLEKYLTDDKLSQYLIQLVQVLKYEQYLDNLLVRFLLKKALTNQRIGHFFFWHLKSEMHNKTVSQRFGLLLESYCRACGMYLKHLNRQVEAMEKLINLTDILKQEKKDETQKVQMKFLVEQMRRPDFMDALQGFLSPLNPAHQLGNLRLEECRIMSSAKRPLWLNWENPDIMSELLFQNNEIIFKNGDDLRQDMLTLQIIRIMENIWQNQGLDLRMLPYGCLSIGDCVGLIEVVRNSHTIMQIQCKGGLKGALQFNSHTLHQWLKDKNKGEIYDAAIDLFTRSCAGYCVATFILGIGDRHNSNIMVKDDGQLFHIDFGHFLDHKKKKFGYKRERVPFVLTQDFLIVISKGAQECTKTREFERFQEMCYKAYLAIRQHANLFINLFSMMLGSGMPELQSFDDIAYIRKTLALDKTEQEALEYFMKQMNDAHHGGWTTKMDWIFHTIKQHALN
Experiment [5] has the same target. To be noted: at 1 µM.
The target in experiment [6] is T2, Phosphatidylinositol 4,5-bisphosphate 3-kinase catalytic subunit delta isoform (Homo sapiens) (UniProt O00329).
T2 sequence (whole entry): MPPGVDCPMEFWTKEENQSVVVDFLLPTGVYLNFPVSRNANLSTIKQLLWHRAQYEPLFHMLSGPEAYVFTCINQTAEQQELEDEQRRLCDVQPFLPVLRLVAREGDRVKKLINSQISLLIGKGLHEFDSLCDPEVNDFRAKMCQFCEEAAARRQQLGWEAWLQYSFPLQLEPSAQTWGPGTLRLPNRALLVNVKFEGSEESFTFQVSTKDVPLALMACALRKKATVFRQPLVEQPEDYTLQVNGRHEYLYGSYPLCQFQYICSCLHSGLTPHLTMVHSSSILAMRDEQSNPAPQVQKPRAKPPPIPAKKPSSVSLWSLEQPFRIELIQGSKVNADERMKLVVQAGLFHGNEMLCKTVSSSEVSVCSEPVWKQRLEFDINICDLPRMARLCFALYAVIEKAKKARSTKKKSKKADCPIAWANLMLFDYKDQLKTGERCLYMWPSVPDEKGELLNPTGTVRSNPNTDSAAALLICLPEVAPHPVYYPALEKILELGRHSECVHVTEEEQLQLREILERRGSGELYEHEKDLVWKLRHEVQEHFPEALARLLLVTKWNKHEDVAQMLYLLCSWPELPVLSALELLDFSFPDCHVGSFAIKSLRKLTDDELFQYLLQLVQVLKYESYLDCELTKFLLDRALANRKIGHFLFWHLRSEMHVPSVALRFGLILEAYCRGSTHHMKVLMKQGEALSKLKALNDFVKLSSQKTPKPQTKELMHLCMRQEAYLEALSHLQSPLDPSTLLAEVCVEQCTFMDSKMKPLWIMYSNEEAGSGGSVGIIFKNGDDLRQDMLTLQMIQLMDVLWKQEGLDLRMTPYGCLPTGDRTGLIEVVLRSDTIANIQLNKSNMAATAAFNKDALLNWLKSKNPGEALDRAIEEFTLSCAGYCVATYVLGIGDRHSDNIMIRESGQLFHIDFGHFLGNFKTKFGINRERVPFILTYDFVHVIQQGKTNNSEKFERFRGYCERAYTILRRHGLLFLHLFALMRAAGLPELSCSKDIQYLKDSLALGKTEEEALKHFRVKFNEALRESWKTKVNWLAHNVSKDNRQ
To be noted: at 0.1 µM.

The target of experiment [7] is T2, Phosphatidylinositol 4,5-bisphosphate 3-kinase catalytic subunit delta isoform (Homo sapiens). To be noted: at 1 µM.
In experiment [8] the target is Phosphatidylinositol 4-kinase beta (Homo sapiens) (UniProt Q9UBF8). To be noted: at 0.1 µM.
Chain of Phosphatidylinositol 4-kinase beta (Homo sapiens) (Q9UBF8 2-816 limits assumed): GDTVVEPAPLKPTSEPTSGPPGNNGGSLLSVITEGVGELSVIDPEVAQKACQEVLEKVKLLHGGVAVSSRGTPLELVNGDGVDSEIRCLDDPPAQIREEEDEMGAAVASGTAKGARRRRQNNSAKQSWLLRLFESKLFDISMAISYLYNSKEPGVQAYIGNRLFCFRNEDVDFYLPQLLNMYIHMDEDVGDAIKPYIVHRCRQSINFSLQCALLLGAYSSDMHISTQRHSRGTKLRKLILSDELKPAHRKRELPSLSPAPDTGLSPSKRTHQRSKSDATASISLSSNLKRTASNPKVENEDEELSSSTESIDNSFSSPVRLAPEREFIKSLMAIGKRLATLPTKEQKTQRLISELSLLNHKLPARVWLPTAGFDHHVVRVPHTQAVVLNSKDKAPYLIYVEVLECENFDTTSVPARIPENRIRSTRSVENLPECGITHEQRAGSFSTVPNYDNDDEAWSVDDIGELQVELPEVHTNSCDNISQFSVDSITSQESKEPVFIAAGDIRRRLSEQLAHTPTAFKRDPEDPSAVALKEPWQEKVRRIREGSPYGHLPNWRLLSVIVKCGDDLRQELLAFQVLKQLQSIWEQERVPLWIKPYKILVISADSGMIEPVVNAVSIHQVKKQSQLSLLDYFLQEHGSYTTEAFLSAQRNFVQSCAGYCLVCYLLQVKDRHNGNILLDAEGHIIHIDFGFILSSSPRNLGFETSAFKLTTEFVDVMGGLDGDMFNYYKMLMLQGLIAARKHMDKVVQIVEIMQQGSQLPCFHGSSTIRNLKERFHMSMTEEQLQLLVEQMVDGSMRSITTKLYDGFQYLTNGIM
For experiment [9] the target is unchanged. To be noted: at 1 µM.
Experiment [10] deals with Sphingosine kinase 1 (Homo sapiens) (UniProt Q9NYA1). To be noted: at 0.1 µM.
Chain of Sphingosine kinase 1 (Homo sapiens) (Q9NYA1 whole entry): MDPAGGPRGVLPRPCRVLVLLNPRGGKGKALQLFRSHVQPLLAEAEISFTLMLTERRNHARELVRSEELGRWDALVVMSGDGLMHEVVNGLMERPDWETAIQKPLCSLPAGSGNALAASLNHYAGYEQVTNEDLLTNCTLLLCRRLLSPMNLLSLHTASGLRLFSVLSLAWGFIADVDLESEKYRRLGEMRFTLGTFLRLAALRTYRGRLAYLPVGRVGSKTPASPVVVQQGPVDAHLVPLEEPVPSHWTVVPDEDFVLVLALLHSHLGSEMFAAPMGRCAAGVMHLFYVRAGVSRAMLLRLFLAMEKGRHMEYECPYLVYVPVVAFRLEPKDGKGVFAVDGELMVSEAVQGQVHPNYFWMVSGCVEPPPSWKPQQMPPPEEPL
The target is the same in experiment [11]. To be noted: at 1 µM.
Experiment [12] concerns the target T3, Sphingosine kinase 2 (Homo sapiens) (UniProt Q9NRA0).
T3 sequence (whole entry): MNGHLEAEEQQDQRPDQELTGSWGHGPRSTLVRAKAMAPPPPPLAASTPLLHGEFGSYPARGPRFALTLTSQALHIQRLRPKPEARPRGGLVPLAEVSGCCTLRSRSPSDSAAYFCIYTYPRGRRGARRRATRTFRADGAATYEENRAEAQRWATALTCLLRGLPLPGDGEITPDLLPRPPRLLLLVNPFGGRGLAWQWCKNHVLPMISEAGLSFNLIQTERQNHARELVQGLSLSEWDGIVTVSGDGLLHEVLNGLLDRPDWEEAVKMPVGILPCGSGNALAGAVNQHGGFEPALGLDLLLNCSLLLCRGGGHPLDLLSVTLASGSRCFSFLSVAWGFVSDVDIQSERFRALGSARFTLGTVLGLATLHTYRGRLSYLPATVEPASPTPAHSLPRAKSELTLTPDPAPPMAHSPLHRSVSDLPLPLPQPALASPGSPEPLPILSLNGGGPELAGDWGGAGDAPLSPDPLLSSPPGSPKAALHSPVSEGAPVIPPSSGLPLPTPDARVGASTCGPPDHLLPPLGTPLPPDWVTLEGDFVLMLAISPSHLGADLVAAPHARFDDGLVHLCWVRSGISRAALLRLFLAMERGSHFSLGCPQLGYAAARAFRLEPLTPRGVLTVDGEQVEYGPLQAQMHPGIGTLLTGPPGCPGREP
To be noted: at 0.1 µM.

Experiment [13] concerns the target T3, Sphingosine kinase 2 (Homo sapiens). To be noted: at 1 µM.
The target in experiment [14] is Casein kinase II subunit alpha (Homo sapiens) (UniProt P68400). To be noted: at 0.1 µM.
Chain of Casein kinase II subunit alpha (Homo sapiens) (P68400 whole entry, looked up): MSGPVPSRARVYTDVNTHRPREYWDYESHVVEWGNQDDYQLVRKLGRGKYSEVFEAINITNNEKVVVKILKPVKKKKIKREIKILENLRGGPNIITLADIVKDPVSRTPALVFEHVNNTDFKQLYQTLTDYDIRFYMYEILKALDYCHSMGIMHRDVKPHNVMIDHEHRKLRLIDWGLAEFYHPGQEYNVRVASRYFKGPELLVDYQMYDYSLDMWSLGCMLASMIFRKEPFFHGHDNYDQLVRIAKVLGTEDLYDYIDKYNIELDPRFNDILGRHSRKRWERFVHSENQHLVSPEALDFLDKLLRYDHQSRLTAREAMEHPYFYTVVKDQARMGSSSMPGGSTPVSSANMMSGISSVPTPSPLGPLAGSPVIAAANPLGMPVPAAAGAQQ
The target is the same in experiment [15]. To be noted: at 1 µM.
Experiment [16] addresses T4, Inhibitor of nuclear factor kappa-B kinase subunit alpha (Homo sapiens) (UniProt O15111).
T4 sequence (whole entry): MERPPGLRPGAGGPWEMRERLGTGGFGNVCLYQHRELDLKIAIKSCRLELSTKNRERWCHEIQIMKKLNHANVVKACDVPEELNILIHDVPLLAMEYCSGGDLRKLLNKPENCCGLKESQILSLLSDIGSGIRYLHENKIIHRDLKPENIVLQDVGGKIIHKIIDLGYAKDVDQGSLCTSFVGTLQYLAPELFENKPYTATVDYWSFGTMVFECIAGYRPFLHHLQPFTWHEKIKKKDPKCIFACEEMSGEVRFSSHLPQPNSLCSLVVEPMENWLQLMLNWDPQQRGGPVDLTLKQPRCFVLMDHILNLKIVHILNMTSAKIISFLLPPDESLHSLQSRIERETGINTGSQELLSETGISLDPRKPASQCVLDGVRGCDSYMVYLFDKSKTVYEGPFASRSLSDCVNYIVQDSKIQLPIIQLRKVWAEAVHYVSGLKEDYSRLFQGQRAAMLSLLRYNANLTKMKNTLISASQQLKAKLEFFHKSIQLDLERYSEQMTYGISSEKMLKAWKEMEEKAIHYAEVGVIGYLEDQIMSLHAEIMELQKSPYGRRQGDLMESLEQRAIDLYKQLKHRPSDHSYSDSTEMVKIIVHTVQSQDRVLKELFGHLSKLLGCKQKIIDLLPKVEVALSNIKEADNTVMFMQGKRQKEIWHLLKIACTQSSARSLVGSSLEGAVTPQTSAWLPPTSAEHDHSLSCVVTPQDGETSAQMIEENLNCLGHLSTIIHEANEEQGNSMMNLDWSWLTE
To be noted: at 0.1 µM.

Experiment [17] deals with T4, Inhibitor of nuclear factor kappa-B kinase subunit alpha (Homo sapiens). To be noted: at 1 µM.
Experiment [18] concerns the target T5, Inhibitor of nuclear factor kappa-B kinase subunit beta (Homo sapiens) (UniProt O14920).
T5 sequence (whole entry): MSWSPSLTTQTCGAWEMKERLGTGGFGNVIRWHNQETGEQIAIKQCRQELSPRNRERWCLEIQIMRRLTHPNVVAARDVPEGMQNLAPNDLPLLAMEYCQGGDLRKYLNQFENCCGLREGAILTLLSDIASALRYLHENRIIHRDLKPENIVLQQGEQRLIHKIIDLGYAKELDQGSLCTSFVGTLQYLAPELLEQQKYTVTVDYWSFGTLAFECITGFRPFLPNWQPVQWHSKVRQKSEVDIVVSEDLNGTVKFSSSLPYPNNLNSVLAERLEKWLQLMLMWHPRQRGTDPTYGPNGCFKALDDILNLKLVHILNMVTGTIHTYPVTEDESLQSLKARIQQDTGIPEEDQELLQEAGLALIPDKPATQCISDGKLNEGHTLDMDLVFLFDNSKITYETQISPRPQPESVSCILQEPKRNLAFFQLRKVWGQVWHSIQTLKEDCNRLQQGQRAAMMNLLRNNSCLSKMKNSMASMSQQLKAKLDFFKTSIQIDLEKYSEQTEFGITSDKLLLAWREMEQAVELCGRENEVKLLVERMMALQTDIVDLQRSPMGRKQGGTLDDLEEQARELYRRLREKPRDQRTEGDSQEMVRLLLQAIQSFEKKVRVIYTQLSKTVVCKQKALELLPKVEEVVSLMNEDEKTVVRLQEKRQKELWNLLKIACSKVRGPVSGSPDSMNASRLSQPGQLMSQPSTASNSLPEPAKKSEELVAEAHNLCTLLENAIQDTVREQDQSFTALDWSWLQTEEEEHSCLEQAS
To be noted: at 0.1 µM.

Experiment [19] deals with T5, Inhibitor of nuclear factor kappa-B kinase subunit beta (Homo sapiens). To be noted: at 1 µM.
For experiment [20], the target named is T6, Inhibitor of nuclear factor kappa-B kinase subunit epsilon (Homo sapiens) (UniProt Q14164).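 Also: mean inhibition of IKKε reported, from the GSK PKIS dataset.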
T6 sequence (whole entry): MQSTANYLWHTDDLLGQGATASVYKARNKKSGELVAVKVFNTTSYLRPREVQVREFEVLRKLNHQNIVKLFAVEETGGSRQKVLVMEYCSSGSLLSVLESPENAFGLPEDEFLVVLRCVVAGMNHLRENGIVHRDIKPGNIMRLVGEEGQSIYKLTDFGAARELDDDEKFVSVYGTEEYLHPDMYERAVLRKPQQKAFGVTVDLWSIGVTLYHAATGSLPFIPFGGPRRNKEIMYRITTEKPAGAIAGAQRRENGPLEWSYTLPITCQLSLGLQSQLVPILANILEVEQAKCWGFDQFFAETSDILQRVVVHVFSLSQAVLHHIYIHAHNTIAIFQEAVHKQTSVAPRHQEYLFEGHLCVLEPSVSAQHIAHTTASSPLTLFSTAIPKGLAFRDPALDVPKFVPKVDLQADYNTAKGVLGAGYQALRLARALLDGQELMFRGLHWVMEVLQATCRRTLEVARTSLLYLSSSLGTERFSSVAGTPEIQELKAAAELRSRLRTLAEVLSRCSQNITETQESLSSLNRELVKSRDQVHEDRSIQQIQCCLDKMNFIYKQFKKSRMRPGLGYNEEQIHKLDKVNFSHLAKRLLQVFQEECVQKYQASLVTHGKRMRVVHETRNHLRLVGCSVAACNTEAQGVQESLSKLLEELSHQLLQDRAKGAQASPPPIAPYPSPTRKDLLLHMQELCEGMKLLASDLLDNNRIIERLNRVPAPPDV
To be noted: at 0.1 µM.

Regarding `NS(=O)(=O)c1ccc(-c2ccc3c(NC(=O)C4CC4)n[nH]c3c2)cc1`, the inhibition was 0.58% in experiment [1]; -1.31% in [2]; -2.21% in experiment [3]; 2.7% in experiment [4]; 3.32% in experiment [5]; 3.34% in experiment [6]. The inhibition in [7] is 8.4%; in experiment [8] it was -0.87%; in [9], -1.58%; in experiment [10], -2.63%; in experiment [11], -1.21%; in [12] it was 0.08%. Moreover, the inhibition in experiment [13] is -0.22%; in experiment [14], 1.12%; in [15] it was 1.51%; in experiment [16], 2.81%; in [17] it was 3%; in experiment [18] it was 3.94%. The inhibition was 3.28% in experiment [19] and -0.78% in experiment [20].

As for `CCn1c(-c2nonc2N)nc2c(C#CCN)ncc(OCCCN)c21`, the inhibition in experiment [1] was -2.79%; in [2] it was 2.33%; in experiment [3], 7.14%; in experiment [4], -0.54%; in experiment [5], -3.54%; in experiment [6], -2.56%. Besides, the inhibition in experiment [7] was -5.7%; in experiment [8] it was 1.34%; in experiment [9] it was -2.08%; in [10], 0.33%; in [11], -2.44%; in experiment [12], 0.6%. In addition, the inhibition was -1.33% in experiment [13]; -1.18% in [14]; 10.1% in experiment [15]; -6.76% in experiment [16]; -0.57% in experiment [17]; -4.65% in experiment [18]. The values for the inhibition in experiment [19] and in experiment [20] were 0.63% and 0.53%, respectively.

Regarding `Cc1cc(-c2ccco2)cc(C)c1/C=C/c1cncc(-c2nn[nH]n2)c1`, the inhibition in experiment [1] is 1.3%; in experiment [2], -0.96%; in experiment [3] it was -1.7%; in experiment [4] it was -0.22%; in [5], 6.64%; in experiment [6], 0.16%. Further, the inhibition in experiment [7] is -1.23%; in experiment [8], -1.26%; in experiment [9], 9.03%; in experiment [10], 0.73%; in [11], -1.08%; in experiment [12], -0.36%. In addition, the inhibition in experiment [13] is 1.61%; in experiment [14], 1.49%; in experiment [15], 3.8%; in [16], -1.31%; in experiment [17] it was 2.26%; in experiment [18], 3.61%. For the same compound, the inhibition in experiment [19] was 2.75%; in experiment [20], 4.22%.

One may read the inhibition as the change of the read-out against control, counted positive when it falls.

The values above are taken from ChEMBL document CHEMBL1961873, “Compounds: GSK PKIS; Assays: Nanosyn kinase panel” (2012).
